Assay in all cases: NCI-60 one-dose screen, 48 h (100 = growth as untreated, 0 = no growth, -100 = all killed)
Conditions in all cases: 10 µM unless noted

Assay [1] has as its system SR leukemia.
The test system of assay [2] is RPMI-8226 leukemia.
Assay [3] relates to OVCAR-8 ovarian.
For assay [4], the system named is OVCAR-5 ovarian.
Assay [5] deals with OVCAR-4 ovarian.
The subject of assay [6] is SK-OV-3 ovarian.
In assay [7] the test system is IGROV1 ovarian.
The test system of assay [8] is OVCAR-3 ovarian.
For assay [9], the system named is HS 578T breast.
Assay [10] relates to NCI/ADR-RES ovarian.

Each structure is given as a SMILES string. This is part of a sample that, as a whole, favours compounds with a hit. Of some 83,000 tested, about 20% had one in any assay.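 Interpretation: 100, growth as untreated; towards 0, rising growth inhibition; 0, no net growth; 0 to -100, cell death. Compounds scoring below 10 were considered active.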 A number with no mark means an inactive call. Active and inactive are the calls of the source.

With `Cn1cc(-c2csc(-c3c[nH]c4ccc(Br)cc34)n2)c2ccnc(Cl)c21`, the growth is 31.6% in assay [1]; 51.4% in assay [2]; 63.8% in assay [3]; 114% in assay [4]; 53.6% in assay [5]; 78.1% in [6]. In addition, the growth in [7] was 65.9%; in assay [8] it was 77.4%; in assay [9], 68.7%; in assay [10] it was 65.6%.

Regarding `Nc1nc(N)c(-c2ccc(Cl)c(Cl)c2)c(CBr)n1`, the growth is 62.1% in [1]; 80.2% in [2]; 75.6% in assay [3]; 55.3% in [4]; 107% in assay [5]; 99% in [6]. Also, the growth in assay [7] was 47.5%; in [8], 106%; in assay [9], 91.9%; in assay [10], 58.2%.

As for `CC(=O)Oc1ccc(/C(=C(\C)c2ccc(Cl)cc2)c2ccc(OCCN3CCCCC3)cc2)cc1`, the growth in assay [1] was -27.3% (active); in assay [2] it was 9.5% (active); in [3], 57.1%; in assay [4] it was 75.1%; in [5], 57.1%; in assay [6], 54.6%. The growth in assay [7] was 61.8%; in assay [8], 66.7%; in assay [9], 52.9%; in assay [10] it was 50%.

On to `O=C1/C(=C/c2cccc(F)c2)CN(C(=O)C(Cl)Cl)C/C1=C\c1cccc(F)c1`, for which the growth in assay [1] is -15.8% (active); in assay [2] it was -31.3% (active); in assay [3], -48.3% (active); in assay [4] it was -63.6% (active); in assay [5], -36.9% (active); in assay [6] it was 29.8%. Further, the growth was -77.2% (active) in assay [7], -92.2% (active) in assay [8], -13.7% (active) in [9] and -3.11% (active) in assay [10].

On to `CN(C)CC(C)(C)C(=O)/C=C/c1ccccc1`, for which the growth in [1] was -16.5% [25 µM] (active); in [2] it was -23.4% [25 µM] (active); in [3], -47.1% [25 µM] (active); in assay [4], -12% [25 µM] (active); in assay [5], -19.5% [25 µM] (active); in assay [6], -20.1% [25 µM] (active). The growth in assay [7] was -16.7% [25 µM] (active); in assay [8], -18.5% [25 µM] (active); in [9], -2.87% [25 µM] (active); in [10], -9% [25 µM] (active).

Take `Cn1cc(-c2csc(-c3c[nH]c4ccccc34)n2)c2cnccc21`: the growth is -7.21% (active) in [1]; -28% (active) in assay [2]; 18.2% in assay [3]; 75.4% in [4]; 14.3% in [5]; 85.3% in [6]. Also, the growth is 47.3% in assay [7], -59.8% (active) in assay [8], 88.3% in assay [9] and 35.9% in assay [10].

Consider `CCOC(=O)C(=O)C(C(=O)OCC)c1ccccc1` (stereo not given), for which the growth is 94.7% in [1]; 94.3% in assay [2]; 120% in assay [3]; 106% in assay [4]; 106% in assay [5]; 110% in assay [6]. The growth in assay [7] was 122%; in assay [8] it was 120%; in [9], 94.2%; in assay [10], 109%.

Take `COc1ccc(C/C(C)=C(\c2ccc(Cl)cc2)c2ccc(OCCN3CCCCC3)cc2)cc1`: the growth in [1] was 80.6%; in [2] it was 90.6%; in assay [3], 94.9%; in assay [4] it was 81.4%; in assay [5] it was 102%; in assay [6], 103%. Moreover, the growth in [7] was 99.9%; in assay [8], 114%; in [9], 86.8%; in [10], 108%.

Consider `Nc1nc2ccc(-c3nc4ccc5[nH]ncc5c4c4c3CCCC4)cc2s1`, for which the growth was 95.9% in assay [1]; 115% in assay [2]; 100% in assay [3]; 105% in [4]; 107% in assay [5]; 94.4% in assay [6]. Besides, the growth is 102% in assay [7], 110% in assay [8], 99.7% in [9] and 103% in assay [10].

With `CCN1C(=O)N(CC)C2C1NN=c1s/c(=C\c3ccccc3F)c(=O)n12` (stereo not given), the growth in assay [1] was 8.64% (active); in [2] it was 21.4%; in [3], -1.12% (active); in assay [4], 27.5%; in assay [5], 41.4%; in [6], 32.6%. In addition, the growth in assay [7] was 15.2%; in assay [8], 0.255% (active); in assay [9], 13.2%; in assay [10], 6.01% (active).

In the case of `CCO/C=N/C1=C(C#N)C(c2ccc(Cl)cc2)c2sc3c(F)cccc3c2O1` (stereo not given), the growth is 36.8% in [1]; 54.2% in [2]; 77.8% in assay [3]; 89.2% in assay [4]; 77.6% in assay [5]; 81.9% in assay [6]. Moreover, the growth in [7] is 60.7%; in [8], 25.3%; in assay [9], 55.6%; in assay [10], 39.6%.

For `CCN(C)S(=O)(=O)Nc1cccc(Nc2ncnc3cc(NC(=O)CCl)ccc23)c1Cl`, the growth in assay [1] is 6.73% (active); in assay [2], -6.79% (active); in [3], 2.03% (active); in assay [4] it was -17.5% (active); in assay [5] it was 14.9%; in [6], 23.4%. The growth in [7] was -7.09% (active); in [8], -65.1% (active); in [9], 13.4%; in assay [10], 59.3%.

In the case of `CC(=O)c1c(C)nc2ccccc2c1/C=C/c1ccc(F)cc1`, the growth in assay [1] was 81.2%; in assay [2], 66.5%; in assay [3], 92.9%; in assay [4], 97.7%; in assay [5], 76.7%; in assay [6], 100%. Moreover, the growth is 85.1% in assay [7], 92.9% in assay [8], 91.9% in assay [9] and 67.6% in assay [10].

Take `C=C1CC[C@@H]2[C@](C)(COC(C)=O)[C@H](OC(C)=O)CC[C@@]2(C)[C@@H]1CC(Nc1ccc(S(=O)(=O)Nc2ncccn2)cc1)C1=CCOC1=O` (stereo not given in full): the growth in [1] is -4.43% (active); in assay [2], -12.7% (active); in assay [3], 3.81% (active); in [4], -1.98% (active); in assay [5] it was 42.7%; in assay [6] it was 84.7%. Besides, the growth is 7.21% (active) in assay [7], -80.6% (active) in assay [8], 51.2% in assay [9] and 16.1% in assay [10].

Take `Nc1n[nH]c2cccc(C#Cc3cccc(C(=O)Nc4cc(C(F)(F)F)cc(C(F)(F)F)c4)c3)c12`: the growth in assay [1] is 49.7%; in assay [2], 52.6%; in assay [3], 82.9%; in assay [4] it was 75.9%; in assay [5], 85.4%; in assay [6], 109%. Further, the growth in assay [7] is 45.7%; in assay [8], 90.6%; in assay [9], 54.9%; in [10], 74.2%.

With `CN(c1cc2ncc(=O)[nH]c2cc1NC(N)=NCc1ccc(Cl)cc1)C1CCCCC1`, the growth in [1] is -22.7% (active); in assay [2], 8.99% (active); in assay [3] it was 70.4%; in assay [4], 73.2%; in assay [5], 72.7%; in [6] it was 84.7%. For the same compound, the growth in assay [7] is 61.6%; in assay [8], 82.3%; in [9], 64.2%; in assay [10], 115%.

Regarding `Cc1ccc(NC(=O)Cn2cc(CN3CCN(c4ccnc5cc(Cl)ccc45)CC3)nn2)cc1`, the growth in assay [1] was 60.2%; in assay [2] it was 64.7%; in assay [3] it was 89.8%; in assay [4], 95.5%; in [5], 76.6%; in assay [6], 68.4%. Further, the growth was 91.1% in [7], 91.3% in [8], 83.2% in [9] and 89.1% in assay [10].

For the compound `CC1=C2[C@@H](CC1)[C@]1(C)O[C@@](C(C)C)(C[C@H]1OC(=O)[C@H](C)O)[C@H]2OC(=O)/C=C/c1ccccc1`, the growth in assay [1] is 71.9%; in assay [2] it was 65.6%; in [3], 10.2%; in assay [4], 97.9%; in [5] it was 81.7%; in assay [6] it was 83.5%. The growth in assay [7] is 97.4%; in [8], 91.1%; in assay [9], -2.45% (active); in assay [10], 4.27% (active).

As for `Cn1cc(-c2ccc3nc(-c4ccc(CC(=O)ONc5cc(C(C)(C)C)on5)cc4)cnc3c2)cn1`, the growth in [1] is 15.5%; in assay [2] it was 45.2%; in [3] it was 33.7%; in [4] it was 66.1%; in assay [5], 35.4%; in assay [6], -17.1% (active). Moreover, the growth in assay [7] is 10.3%; in assay [8], 48%; in assay [9], 31%; in [10] it was 33.2%.

As to `O=C(/C=C/c1ccco1)Nc1ncc(Cc2cccc(C(F)(F)F)c2)s1`, the growth is 9.93% (active) in [1]; 12.4% in [2]; 8.79% (active) in assay [3]; 30.3% in [4]; 4.64% (active) in assay [5]; 16.9% in assay [6]. Also, the growth is 4.48% (active) in [7], -33.3% (active) in assay [8], 0.428% (active) in assay [9] and -4.7% (active) in [10].

As for `O=C(CSc1oc(-c2ccccc2)nc1S(=O)(=O)c1ccccc1)Nc1ccc(F)cc1`, the growth was 83.8% in assay [1]; 55.7% in [2]; 88.7% in [3]; 87.5% in assay [4]; 67.4% in [5]; 95.8% in assay [6]. Besides, the growth in assay [7] is 88.9%; in [8], 85.7%; in assay [9], 97.9%; in assay [10], 75.3%.

For the origin of these results see PubChem BioAssay (NCI).
